# Results as given in PubChem BioAssay (NCI).
# The panel holds about 83,000 compounds, 20% with a hit somewhere; the sample as a whole holds those more often.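 Values shown are percent growth following 48 h exposure of cells in 96-well plates to a single concentration of compound; below 10 was considered active.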 A number with no mark means an inactive call. The source made the active and inactive calls.
# Assays:
# Assay in all cases: NCI-60 one-dose screen, 48 h (100 = growth as untreated, 0 = no growth, -100 = all killed)
# Conditions in all cases: 10 µM unless noted
# [1] = tested on: NCI-H23 lung
# [2] = tested on: NCI-H226 lung
# [3] = tested on: NCI-H322M lung
# [4] = tested on: HOP-62 NSCLC
# [5] = tested on: NCI-H460 lung
# [6] = tested on: HOP-92 NSCLC
# [7] = tested on: NCI-H522 lung
# [8] = tested on: A549/ATCC NSCLC
# [9] = tested on: 786-0 renal
# [10] = tested on: COLO 205 colon
Compound,growth [1],growth [2],growth [3],growth [4],growth [5],growth [6],growth [7],growth [8],growth [9],growth [10]
COc1cc(-c2nn(-c3cccc(NC(=O)Nc4cccc(C(F)(F)F)c4)c3)cc2-c2ccncc2)ccc1Cl,-12.4% (active),4.3% (active),21.7%,-29.8% (active),-7.91% (active),-33.6% (active),-30.8% (active),-14% (active),-15% (active),-88.9% (active)
CC12CCC3C4(C)COC(c5ccco5)OC4CCC3(C)C1CC(C1=CCOC1=O)O2 (stereo not given),103%,101%,98.9%,105%,102%,100%,109%,107%,93.4%,110%
COc1cc(NC(N)=NCCC(C)(C)c2ccc(C(F)(F)F)cc2)ncc1C#N,6.42% (active),55.5%,36.1%,54.5%,6.06% (active),-3.76% (active),16.8%,27.2%,36%,-83.6% (active)
Oc1ccccc1/C=N/NC(=S)NC1CC2C=CC1C2 (stereo not given),56.3%,107%,83.1%,85.6%,16.6%,82.4%,60.3%,69.9%,83.4%,108%
CCOC(=O)c1c(NS(=O)(=O)c2ccc(C)cc2)sc2c1CCC1(C2)OCCO1,94.2%,85.8%,99.8%,90.7%,100%,77.1%,79.6%,103%,99.3%,115%
CN(C)c1ncnc2c1ccn2C1OC(CO)C(O)C1O (stereo not given),54.5%,72.7%,3.23% (active),50.8%,45.6%,-6.76% (active),90.9%,61.4%,34.8%,54.3%
CCCCCCCCCCCCNC(=O)[C@H]1CSC(c2ccsc2)N1 (stereo not given in full),-52.9% (active),-74.1% (active),3.58% (active),-94.7% (active),-80.1% (active),-10% (active),32.7%,63.7%,-94.8% (active),84%
C=C1c2nc3ccccc3n2C=C(c2ccc(Cl)cc2)N1Cc1ccccc1,73.4%,76.9%,96%,106%,88.2%,73.6%,66.3%,70.6%,89.5%,105%
O=S(=O)(CC(O)(c1ccccc1)c1ccccc1)CC(O)(c1ccccc1)c1ccccc1,88.3%,84.1%,59.3%,68.8%,77.6%,86.7%,108%,94.1%,90.2%,90.2%
CCN(CC)c1ccc(N=O)cc1,81.7%,101%,87.7%,91.8%,58.9%,51.9%,-80.9% (active),59.7%,91.8%,13.9%
CNc1ccc(Br)c2c1C(=O)c1ccccc1C2=O,98.3%,104%,110%,107%,105%,80.6%,98%,110%,96.7%,132%
C=C1CCC2C3(C)COC(c4c(OC)cccc4OC)OC3CCC2(C)C1C/C=C1/C(=O)OCC1O (stereo not given),80%,80.2%,70.3%,104%,89%,46.7%,24.6%,47.9%,90.3%,-15.2% (active)
CCCCCCCC[C@@H](O)CC(=O)N[C@@H](CC(N)=O)C(=O)N[C@@H](CCC(N)=O)C(=O)N[C@@H](CC(=O)c1cc(C)cc(O)c1C(=O)c1c(O)cccc1O)CC(C)C,23.5%,89.1%,86.8%,6.71% (active),23.4%,-17.8% (active),-22.5% (active),60.1%,11.6%,13.5%
COc1ccc(C(=O)N2NC(=O)/C(=C/c3ccc(F)cc3)N=C2c2ccccc2)cc1,92.2%,96.5%,92%,99.3%,104%,93.7%,93.3%,86.4%,78.9%,119%
CCOC(=O)c1cn2c3c(cccc3c1=O)C(=O)/C(=C/c1cccc(Cl)c1Cl)C2,93%,83%,97.4%,81.8%,107%,63.8%,73.1%,98.2%,90.6%,117%
COc1cc(-c2nn(-c3cccc(NC(=O)c4ccc(Cl)c(C(F)(F)F)c4)c3)cc2-c2ccncc2)ccc1Cl,58.9%,56.3%,84.9%,53%,25.3%,22.5%,1.5% (active),23.3%,59.5%,69.4%
CCN(CC)CCC(CNc1ccnc2cc(Cl)ccc12)c1ccc(Cl)cc1 (stereo not given),48.6%,14.4%,34.6%,6.58% (active),-12.4% (active),-39.9% (active),-59.1% (active),12.3%,-59.1% (active),-97.7% (active)
N/C(=N\S(=O)(=O)c1ccccc1)Nc1nc2ccccc2s1,87.9%,76.7%,91.1%,86.3%,107%,76.2%,73.2%,95.9%,95.4%,96.4%
COc1ccc(C2C=C(c3ccc(OC)c(OC)c3)N=C3SC=C(C)N32)c(Br)c1 (stereo not given),99.2%,99.2%,95.8%,108%,105%,156%,96.7%,103%,111%,108%
Cn1ccc(=O)c(S(N)(=O)=O)c1,95.6%,108%,108%,92.4%,102%,89.3%,96.2%,99.7%,103%,117%
COc1cccc(-c2nc3sccn3c2-c2ccnc(NCCCNS(=O)(=O)c3ccc(F)cc3)c2)c1,30.6%,27.5%,69.9%,64.1%,34.8%,58.8%,29.3%,23.2%,56.8%,33.1%
O=C(CCl)N(C1CCCCC1)C1CCCCC1,87.9%,105%,98.8%,119%,107%,92.8%,-36.8% (active),115%,99.3%,109%
CCc1ccc(-c2ccc(=O)n(-c3ccc(S(N)(=O)=O)cc3)n2)cc1,59.9%,94.1%,115%,56.9%,12.6%,65.7%,-33.6% (active),18%,50%,26%
CCNc1nc(S(=O)(=O)CC)nc2ccccc12,103%,102%,104%,96.1%,101%,104%,81.8%,105%,101%,114%
CCCCN(CCCC)C(=N)c1ccnc2ccccc12,108%,116%,110%,119%,108%,96.4%,102%,96.7%,115%,125%
Cc1ccc(-c2nc(C(Cl)Cl)n3nc(-c4ccccc4)cc3n2)cc1,47.3%,88%,83.3%,3.61% (active),15.5%,-8.47% (active),100%,12%,17.8%,6.05% (active)
O=[N+]([O-])c1ccc(C(c2ccccc2)c2ccccc2)cc1,89.6%,100%,78%,102%,94%,85.9%,87%,91.5%,99.4%,92.6%
